Source: PubChem BioAssay (NCATS)
Records with an inconclusive call do not appear. Activity calls are given as the source filed them. Calls follow the shape of the dose curve; as a rule, active = well fitted inhibition curve with a large enough effect; inconclusive = small, poorly fitted or top-dose-only effect, or effect the other way; inactive = flat fitted curve, though single readings scatter.

Molecular target: ATPase family AAA domain-containing protein 5 (Homo sapiens) (UniProt Q96QE3)
Test: Validation screen for small molecules that inhibit ELG1-dependent DNA repair in human embryonic kidney (HEK293T) cells expressing luciferase-tagged ELG1 (AID 493107); also: nearly all actives have a fitted effect of over 70% in size;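 as to activity change, negative = decrease: inhibitors lower the ELG1-luciferase luminescence signal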
Settings: HEK293T ELG1-luciferase level, luminescence, 5-fluorouridine co-treatment, 16 h; series mostly up to 46.1 µM; activity change, negative = decrease: at the top concentration
From the text: NIH Molecular Libraries Probe Production Network [MLPCN]
NIH Chemical Genomics Center [NCGC]
Assay Provider: Kyungjae Myung, NHGRI, NIH
Keywords: MLPCN, qHTS, NCGC, genotoxicity, cancer
Cancer cells divide rapidly compared to normal cells in the body. During cell division, cancer cells need to duplicate their genome by DNA replication. The failure of genome duplication leads to cancer cells' death. Therefore, inhibitors of DNA replication could specifically kill cancer cells. Based on this concept, many chemotherapeutic agents were developed and have been used to treat cancer patients. However, there are a limited number of agents available in the clinical setting, and some of those that do exist have low efficacy and severe side effects. Therefore, if we can find the compounds that effectively block DNA replication either by directly damaging DNA or by inhibiting other cellular mechanisms, the options for cancer treatment will be broadened. With this in mind, we developed a quantitative high-throughput ELG1-luciferase reporter gene assay. Small molecules that specifically block ELG1 function in response to DNA damage can be identified by monitoring the suppression of luciferase activity. Since ELG1 defines a pathway for repairing DNA damage, agents blocking ELG1 function can be used to sensitize cancer cells to chemotherapeutic agents whose mechanism of action involves the induction of DNA damage.
For genotoxicity screening, 2,000 cells in 4 uL/well were dispensed into white, solid-bottom 1536-well plates using a solenoid-based dispenser. Following transfer of 1 uL 5-Fluorouridine and 23 nL compound or DMSO vehicle by a pin tool, the plates were incubated 16 hr at 37 °C and 5% CO2. 5 ul ONE-Glo (Promega) was then added to each plate and following a 30 min incubation at room temperature, luciferase activity was quantified on a ViewLux CCD-based plate reader.
% is scaled to controls: 0 for no effect and ±100 for the full control effect; potency is read from the fitted curve at half-maximal effect.

ATPase family AAA domain-containing protein 5 (Homo sapiens), sequence (Q96QE3 whole entry, looked up, the tested form may be a part): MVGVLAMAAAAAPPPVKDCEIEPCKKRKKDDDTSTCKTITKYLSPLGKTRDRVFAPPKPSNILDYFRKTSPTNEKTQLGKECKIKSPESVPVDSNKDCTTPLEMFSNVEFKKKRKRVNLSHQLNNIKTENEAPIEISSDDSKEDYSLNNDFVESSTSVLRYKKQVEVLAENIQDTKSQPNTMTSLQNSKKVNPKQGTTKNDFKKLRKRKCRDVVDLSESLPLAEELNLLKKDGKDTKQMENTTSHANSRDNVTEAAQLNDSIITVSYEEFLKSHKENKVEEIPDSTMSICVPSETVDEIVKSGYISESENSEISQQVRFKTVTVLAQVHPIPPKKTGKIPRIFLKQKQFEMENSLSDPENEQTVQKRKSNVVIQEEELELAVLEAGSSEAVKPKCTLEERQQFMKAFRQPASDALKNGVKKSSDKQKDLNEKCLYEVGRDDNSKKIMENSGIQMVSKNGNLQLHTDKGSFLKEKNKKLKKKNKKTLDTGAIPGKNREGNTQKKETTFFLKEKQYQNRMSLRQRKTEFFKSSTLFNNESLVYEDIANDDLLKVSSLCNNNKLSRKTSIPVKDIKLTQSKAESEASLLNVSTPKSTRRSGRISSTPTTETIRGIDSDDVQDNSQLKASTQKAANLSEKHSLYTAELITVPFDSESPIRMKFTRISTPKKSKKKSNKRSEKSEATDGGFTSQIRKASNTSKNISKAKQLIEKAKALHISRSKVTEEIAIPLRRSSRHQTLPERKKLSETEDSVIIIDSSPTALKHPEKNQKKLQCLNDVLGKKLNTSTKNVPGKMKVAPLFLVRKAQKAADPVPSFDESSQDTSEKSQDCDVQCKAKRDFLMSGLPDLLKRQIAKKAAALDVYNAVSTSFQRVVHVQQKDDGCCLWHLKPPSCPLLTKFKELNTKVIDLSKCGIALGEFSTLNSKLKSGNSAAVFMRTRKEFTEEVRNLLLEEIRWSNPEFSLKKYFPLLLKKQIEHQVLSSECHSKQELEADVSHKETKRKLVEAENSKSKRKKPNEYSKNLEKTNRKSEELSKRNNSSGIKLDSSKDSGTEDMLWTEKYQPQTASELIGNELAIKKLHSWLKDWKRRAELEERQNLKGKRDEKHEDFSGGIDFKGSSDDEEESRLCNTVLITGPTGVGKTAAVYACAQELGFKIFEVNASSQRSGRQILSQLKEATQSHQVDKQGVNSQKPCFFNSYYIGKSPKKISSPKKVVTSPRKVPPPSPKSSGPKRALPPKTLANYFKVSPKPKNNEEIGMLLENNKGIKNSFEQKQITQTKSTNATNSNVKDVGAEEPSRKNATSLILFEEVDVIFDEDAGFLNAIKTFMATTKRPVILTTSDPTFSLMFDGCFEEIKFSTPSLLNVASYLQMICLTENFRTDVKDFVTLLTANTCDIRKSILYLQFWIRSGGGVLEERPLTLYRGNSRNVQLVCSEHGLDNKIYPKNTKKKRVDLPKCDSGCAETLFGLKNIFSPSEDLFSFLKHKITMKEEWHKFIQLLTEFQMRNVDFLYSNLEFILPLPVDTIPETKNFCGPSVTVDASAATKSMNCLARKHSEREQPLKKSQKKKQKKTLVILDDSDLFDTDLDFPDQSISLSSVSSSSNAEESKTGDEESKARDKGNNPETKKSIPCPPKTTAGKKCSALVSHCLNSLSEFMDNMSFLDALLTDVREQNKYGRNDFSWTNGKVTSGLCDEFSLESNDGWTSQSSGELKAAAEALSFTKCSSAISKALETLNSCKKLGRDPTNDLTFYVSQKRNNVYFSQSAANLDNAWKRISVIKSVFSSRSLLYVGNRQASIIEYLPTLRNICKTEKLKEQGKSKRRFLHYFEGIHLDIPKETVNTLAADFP

Row | Structure (SMILES) | activity change, negative = decrease | Potency
1 | Cc1cccc(C)c1NC1=NCCCS1 | -16.8% (inactive) | –
2 | Cc1ncc(CNC(=O)N(CCCl)N=O)c(N)n1 | -13.1% (inactive) | –
3 | NN=C(N)N | – | inactive
4 | CC(=O)[C@H]1CC[C@H]2[C@@H]3CC[C@H]4C[C@H](O)CC[C@]4(C)[C@H]3C(=O)C[C@]12C | -7.54% (inactive) | –
5 | O=c1[nH]c2ccccc2n1CCCN1CCC(n2c(=O)[nH]c3cc(Cl)ccc32)CC1 | – | 16.4 µM (active)
6 | COc1ccc(C(CN(C)C)C2(O)CCCCC2)cc1 (stereo not given) | -9.11% (inactive) | –
7 | CCCN1CCC[C@@H]2Cc3[nH]ncc3C[C@H]21 | – | inactive
8 | CCCN1CCC[C@@H]2Cc3nc(N)ncc3C[C@H]21 | 5.26% (inactive) | –
9 | CC(C)=CCOc1c2occc2cc2ccc(=O)oc12 | -1.3% (inactive) | –
10 | c1ccc(C2CC2)c(OCC2=NCCN2)c1 | -3.04% (inactive) | –
11 | NCC(O)c1ccc(O)cc1 (stereo not given) | 9.39% (inactive) | –
12 | CC(CCc1ccccc1)NC(C)C(O)c1ccc(O)cc1 (stereo not given) | -5.6% (inactive) | –
13 | CC[C@@H](CO)NC(=O)[C@@H]1C=C2c3cccc4c3c(cn4C)C[C@H]2N(C)C1 | 10.5% (inactive) | –
14 | NCC1(CC(=O)O)CCCCC1 | 4.34% (inactive) | –
15 | CCCC(C)(COC(N)=O)COC(=O)NC(C)C (stereo not given) | 29.3% (inactive) | –
16 | COc1ccccc1N1CCNCC1 | -0.109% (inactive) | –
17 | CNCC(O)c1ccc(O)cc1 (stereo not given) | 9.35% (inactive) | –
18 | CC(O)(CS(=O)(=O)c1ccc(F)cc1)C(=O)Nc1ccc(C#N)c(C(F)(F)F)c1 (stereo not given) | -24.3% (inactive) | –
19 | Fc1ccc(C(OCCN2CCN(CCCc3ccccc3)CC2)c2ccc(F)cc2)cc1 | – | 23.1 µM (active)
20 | Cc1cccc(C)c1NC(=O)CN1CCCC1=O | -7.68% (inactive) | –
21 | CC[C@@H](CO)NC(=O)[C@@H]1C=C2c3cccc4[nH]cc(c34)C[C@H]2N(C)C1 | -5.38% (inactive) | –
22 | Cc1cc2c(C(C)C)c(O)c(O)c(C=O)c2c(O)c1-c1c(C)cc2c(C(C)C)c(O)c(O)c(C=O)c2c1O | – | 8.2 µM (active)
23 | CC(=O)[C@H]1CC[C@H]2[C@@H]3CC[C@H]4C[C@](C)(O)CC[C@]4(C)[C@H]3CC[C@]12C | 0.498% (inactive) | –
24 | COC[C@H]1OC(=O)c2coc3c2[C@@]1(C)C1=C(C3=O)C2CCC(=O)[C@@]2(C)C[C@H]1OC(C)=O (stereo not given in full) | -14.2% (inactive) | –
25 | N#CC(C#N)=Cc1ccc(O)c(O)c1 | 12.6% (inactive) | –
26 | C[C@@H]1O[C@@H](O[C@H]2C[C@@H](O)[C@]3(CO)[C@H]4[C@H](O)C[C@]5(C)[C@@H](C6=CC(=O)OC6)CC[C@]5(O)[C@@H]4CC[C@]3(O)C2)[C@H](O)[C@H](O)[C@H]1O | – | 0.092 µM (active)
27 | O=c1c(O)c(-c2ccc(O)c(O)c2)oc2cc(O)cc(O)c12 | – | 20.6 µM (active)
28 | Nc1ccncc1 | 2.42% (inactive) | –
29 | O=c1[nH]c2ccccc2n1C1CCN(CCCC(c2ccc(F)cc2)c2ccc(F)cc2)CC1 | – | 11.6 µM (active)
30 | c1ccc2c(c1)OCC(C1=NCCN1)O2 (stereo not given) | – | 14.6 µM (active)
